Screening data (PubChem)
ERK AVP inh: qHTS Assay for Inhibitors of the ERK Signaling Pathway using a Homogeneous Screening Assay; HEK293-V1b, vasopressin-stimulated pERK AlphaScreen; Potency, µM (titrated, usually from 57.5 µM), for the others: top-dose activity, negative = inhibition, hits mostly inhibitors; 0.99% of 72,000 active; AID 995, 2007; note: potency is the fitted concentration of half-maximal effect; % is set by controls: 0 for no effect and ±100 for the full control effect; nearly all actives have a fitted effect of over 55% in size
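Phosphorylated ERK1/2 detected via AlphaScreen bead proximity in lysates of V1b-expressing HEK293 cells given 25 nM vasopressin for 5 min after 30 min compound exposure (37 °C). AC50 from Hill equation; basal DMSO 0%, vasopressin 100%.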
HEK293 cAMP cs: qHTS Assay for Agonists of the Thyroid Stimulating Hormone Receptor: Activators of Intracellular cAMP Concentrations in Parental HEK 293; parental HEK293 CNG cAMP sensor, membrane potential fluorescence; Potency, µM (top dose mostly 57.1 µM), for inactives: top-dose activation, most hits filed as activators; 2.5% of 73,000 active; note: potency is the fitted concentration of half-maximal effect; % of control where 0% means no effect; nearly all actives have a fitted effect of over 55% in size
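Parental HEK 293 cells stably expressing a cAMP-gated CNG channel were loaded with membrane potential dye containing 100 uM RO 20-1724 for 60 min. Compound added for 30 min; depolarization read as fluorescence intensity at 590 nm.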
HBB splicing: qHTS Assay for Modulators of Hemoglobin Beta Chain Splicing; HBB splicing reporter cell assay, activation; EGFP reporter with mutant IVS2-654 intron; response scale: normalised to 500 nM splice-correcting PNA; Potency, µM (highest dose often 46.1 µM), inactives show top-dose activation, usual class: activators; 0.06% of 65,000 active; note: potency is the fitted concentration of half-maximal effect; 0% is about no effect
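HeLa cells stably expressing EGFP interrupted by mutant beta-globin intron 2 (IVS2-654), 500/well in 2% FCS. Treated with compound for 2 days at 37C. Splicing correction scored as total well GFP intensity (488 nm excitation, 500-520 nm emission); 500 nM antisense PNA served as control.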
TSHR ag: qHTS Assay for Agonists of the Thyroid Stimulating Hormone Receptor. Thyrotropin receptor (Homo sapiens), P16473. HEK293-CNG-TSHR cells (CNG channel as cAMP sensor), membrane potential dye, cAMP. Potency, µM (series often up to 57.1 µM), for inactives: at the top dose activation, hits mostly activators. 0.48% of 73,000 active. AID 926, 2007; active = well fitted activation curve with a large enough effect in the main read-out, with a control signal flat, not every such curve was filed as active; inconclusive = small, poorly fitted or top-dose-only effect, or a change in a side signal; inactive = no such curve, though single readings can be large or run the other way; % of control where 0% means no effect;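 note: the control signal comes from parental cells without the receptor; potency is the fitted concentration of half-maximal effect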
Target sequence (P16473 whole entry, looked up): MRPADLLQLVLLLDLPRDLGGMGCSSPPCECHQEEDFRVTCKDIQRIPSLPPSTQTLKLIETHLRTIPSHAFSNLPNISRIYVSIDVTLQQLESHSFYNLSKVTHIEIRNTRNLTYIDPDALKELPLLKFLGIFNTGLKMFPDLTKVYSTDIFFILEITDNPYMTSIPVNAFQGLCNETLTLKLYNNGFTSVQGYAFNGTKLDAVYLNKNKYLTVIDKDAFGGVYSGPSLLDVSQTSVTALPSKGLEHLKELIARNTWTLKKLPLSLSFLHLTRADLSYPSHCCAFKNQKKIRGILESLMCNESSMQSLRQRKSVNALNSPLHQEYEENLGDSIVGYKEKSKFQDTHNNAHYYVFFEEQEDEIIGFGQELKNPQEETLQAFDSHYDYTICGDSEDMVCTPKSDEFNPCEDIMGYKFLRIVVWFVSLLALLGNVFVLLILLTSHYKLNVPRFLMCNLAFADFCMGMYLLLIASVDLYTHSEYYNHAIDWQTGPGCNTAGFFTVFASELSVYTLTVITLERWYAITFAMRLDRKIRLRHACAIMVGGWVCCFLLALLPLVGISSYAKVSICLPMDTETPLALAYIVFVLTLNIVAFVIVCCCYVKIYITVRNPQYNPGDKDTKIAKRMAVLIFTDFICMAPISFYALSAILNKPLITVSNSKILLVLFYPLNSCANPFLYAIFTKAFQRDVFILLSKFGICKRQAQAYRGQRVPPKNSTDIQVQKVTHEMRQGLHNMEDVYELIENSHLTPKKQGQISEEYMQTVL
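cAMP rise detected as CNG-channel membrane depolarization by fluorescent dye (emission 590 nm), 30 min after compound, following 60 min dye loading containing 100 uM RO 20-1724 at room temperature. Cells: TSHR/CNG HEK 293, with parental CNG HEK 293 as control.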
GFP derepression: qHTS Assay for Epigenetic Modulators; mouse C127i GFP locus derepression, cytometry, 30 h; 0.09% of 68,000 active; AID 597, 2007; Potency, µM (series often up to 46.1 µM), for the others: at the highest dose GFP derepression (activation); note: % of control where 0% means no effect
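Murine C127i mammary cells carrying a silenced, stably integrated CMV-driven GFP reporter were treated with compound for 30 hours at 37 C. After PBS washes, GFP-positive cells were counted by laser-scanning microplate cytometry.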
UbGFP stabilizer: Ubiquitin-GFP Assay; Ubiquitin-GFP reporter cells, proteasome inhibition, GFP fluorescence; response scale: untreated = 0%, 10 µM MG-132 = 100%; Potency, µM (doses to about 45.9 µM), for inactives: at the highest dose activation (GFP accumulation), usual class: activators; 67,000 tested, under 10 active; AID 526, 2006; active = well fitted activation curve with a large enough effect, not every such curve was filed as active; inconclusive = small, poorly fitted or top-dose-only effect, or another doubt; inactive = no such curve, though single readings can be large or run the other way; note: potency is the fitted concentration of half-maximal effect
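U2OS Ub(G76V)-GFP reporter; O/N plating, 0.5% FBS; cpd 46 uM–2.9 nM, 4 h, 37 °C; GFP+ cell count, 488/515 nm; norm. to basal vs 10 uM MG-132; CRC fit.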
Starred values were filed as active, the others as inactive; ? = inconclusive; . = no result shown; [ ] = dose if it differs, or a comment. An excerpt weighted towards active compounds, which were near 3.8% of everything screened. Unless noted, calls come from the whole dose curve; as a rule, active = well fitted curve in the direction sought with a large enough effect; inconclusive = small, poorly fitted or top-dose-only effect, or another doubt; inactive = no such curve, though single readings can be large; an effect the other way counts as inactive or inconclusive.

SMILES	ERK AVP inh	HEK293 cAMP cs	HBB splicing	TSHR ag	GFP derepression	UbGFP stabilizer
CCCn1c(SCC(=O)Nc2nnc(CC)s2)nc2c1c(=O)n(C)c(=O)n2C	25%	8%	0%[57.5 µM]	4%	0%	-1%
O=C(COC(=O)CCCc1c[nH]c2ccccc12)Nc1ccc2c(c1)OCO2	40µM*	29%	-2%	24%	-1%	-6%
O=c1cc(-c2ccc(O)cc2)oc2cccc(O)c12	4µM*	.	.	.	.	.
CCCCn1c(CN(C)Cc2ccccc2)nc2c1c(=O)n(C)c(=O)n2C	?	16µM*	-1%	?	0%	0%
CN(C)C/C=C(\c1ccc(Br)cc1)c1cccnc1	16%[11.5 µM]	0%[11.4 µM]	3%[9.22 µM]	3%[11.4 µM]	13%[9.22 µM]	-11%[9.17 µM]
CS(=O)(=O)Nc1cccc(-c2ccc3ncnc(NC4CC4)c3c2)c1	?	-12%	-1%	2%	5%[9.22 µM]	1%
CCOc1ccc(C2C=C(c3ccc(C)cc3)Nc3ncnn32)cc1 (stereo not given)	-1%	20µM*	0%[1.84 µM]	?	3%	7%
O=C(O)CC(c1ccccc1)c1ccccc1	-23%	28%	0%[0.369 µM]	10%	-2%	.
O=C(O)[C@H]([C@H]1NCCS1)N1Cc2ccccc2C1	3%[11.5 µM]	2%[11.4 µM]	5%[9.22 µM]	3%[11.4 µM]	-3%[9.22 µM]	3%[9.17 µM]
COC(=O)c1nc2cc(C)ccn2c1F	-9%	-2%	0%	1%	3%	15%
O=C1c2ccccc2C(Nc2ccc(F)c(Cl)c2)N1c1ccccn1 (stereo not given)	-22%	13%	0%	20µM*	.	-6%
CC(Sc1ncc(C#N)c(N)n1)C(=O)Nc1ccccc1 (stereo not given)	-25%	32µM*	.	?	0%	3%
CCCCn1c(SCC(=O)N2CCC(C)CC2)nc2cc(S(N)(=O)=O)ccc21	11%	24%	6%	-4%[11.4 µM]	-1%	0%
Cc1ccc2oc(=O)n(Cc3ccccc3OC(C)C)c2c1	-11%	25µM*	.	?	3%	-2%
COc1ccc(CCNc2oc(Cc3cccc4ccccc34)nc2C#N)cc1OC	?	23%	2%[0.369 µM]	20µM*	-2%	.
COc1ccc(CNc2ccnc(-c3c(C)noc3C)n2)c(OC)c1	?	30%	-1%	.	2%[9.22 µM]	3%
O=C(c1c(Cl)nc2sccn12)N1CCN(c2cccc(Cl)c2)CC1	-13%	32µM*	0%[57.5 µM]	?	8%	-8%
CCCC[C@H]1C[C@@H]1[C@@H]1N(P(=O)(c2ccccc2)c2ccccc2)[C@](CO)(c2ccccc2)CC12CC2	-21%	?	2%	?	.	.
COC(=O)C(C)Sc1nc2c(c(=O)[nH]c(=O)n2C)n1CCC(C)C (stereo not given)	32µM*	1%	0%[57.5 µM]	9%	-2%	3%
CC(=O)Nc1nc2ccccc2n1CCN(C)C	-1%	1%	-8%	-3%	2%	1%
c1ccc(-c2noc(CSc3nnc(Cc4cccs4)n3-c3ccccc3)n2)cc1	-27%	25µM*	-2%	?	3%	-2%
Cc1cc(C)cc(-n2c3nc4ccccc4nc3c3c(=O)n(Cc4ccco4)cnc32)c1	.	.	.	.	13µM*	.
COc1ccccc1OCc1ccc(C(=O)Nc2ccncc2)o1	16µM*	18%	0%	12%	2%	-4%
CC(=O)c1sc(NC(=O)C2(F)C(F)(F)C(F)(F)C(F)(F)C(F)(F)C2(F)F)nc1C	1%	13µM*	0%[57.5 µM]	?	-2%	3%
O=C(c1cccc(F)c1)N1CCN(c2cccc(Cl)c2)CC1	10%	13%	-2%	9%	-3%	-2%
SMILES	ERK AVP inh	HEK293 cAMP cs	HBB splicing	TSHR ag	GFP derepression	UbGFP stabilizer
Cc1ccc(-c2nnc3n2N=C(c2ccccc2)CS3)cc1	.	-4%	1%	8%	.	15%
CNC/C(Cl)=N/S(=O)(=O)c1ccc(C)cc1	6%[11.5 µM]	-7%[11.4 µM]	0%[9.22 µM]	2%[11.4 µM]	-1%[9.22 µM]	-2%[9.17 µM]
Cc1ccc(-c2nn(C)c(=O)c3ccccc23)cc1S(=O)(=O)NCCN1CCOCC1	25µM*	18%	0%	7%	0%	6%
CC#C[C@]1(O)CC[C@H]2[C@@H]3CCC4=CC(=O)CCC4=C3[C@H](c3ccc(N(C)C)cc3)C[C@@]21C	13µM*	-24%	.	0%	0%	1%
COc1ccc(-c2cc(C(F)(F)F)n3ncc(C(=O)NCC4CCCO4)c3n2)cc1 (stereo not given)	2%	10µM*	3%	?	-2%	-4%
CC(=O)Nc1ccc(C2NC(C(=O)O)CCC2C)cc1 (stereo not given)	27%[11.5 µM]	15%[11.4 µM]	-1%[9.22 µM]	-3%[11.4 µM]	.	.
CCCn1nnc(NC(=O)c2ccccc2Br)n1	-14%	0%	1%	1%	6%	4%
CC(C)Cn1c(=O)c(C(=O)NCc2ccccn2)c(O)c2ccccc21	-5%	25µM*	0%[0.369 µM]	?	-2%	.
CCOC(=O)c1cnc(-n2nc(C)cc2C)nc1Nc1cccc(C(=O)O)c1	7%	13%	-1%	25µM*	6%	9%
C=CC1=C(C)C2=Cc3c(C=C)c(C)c4[n]3[Sn+2][n]3c(c(C)c(CCC(=O)O)c3=CC3=NC(=C4)C(C)=C3CCC(=O)O)=CC1=N2	-22%	2%	.	2%	2%	3%
CCCCS(=O)(=O)/C=C\C=C/S(=O)(=O)CCCC	3.2µM*	6%	-3%	3%	-1%	?
CCOC(=O)c1cccc(NC(=O)CSc2nnc(C3CCCCC3)n2CC)c1	?	25µM*	-4%	?	-1%	-2%
COc1ccccc1CNc1ncncc1-c1ccc(N(C)C)cc1	?	-10%	-1%	6.3µM*	3%[9.22 µM]	-2%
Cc1cc(C)n(-c2nc(NC(C)C)nc(NC(C)C)n2)n1	-18%	10%	.	6%	6.3µM*	-3%
COc1ccc(C(=O)c2no[n+]([O-])c2C(=O)c2ccc(OC)cc2)cc1	?	11%	1%[57.5 µM]	2%	17%	-7%
